Here are results for 21 compounds from the supplement of paper PMC10732440.

± gives the standard deviation of the averaged measurements.

For the first experiment, the system named is Caenorhabditis elegans N2 infected with Nematocida parisii ERTm1. In words: progeny production relative to DMSO uninfected control; higher = more progeny despite microsporidia infection (inhibition of infection with low host toxicity). Particulars: infection time 6 days; 40 µM. Here is the method:
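Bleach-synchronised C. elegans N2 L1 larvae (100 per well) were grown in 96-well plates in K-medium with 5x E. coli OP50 and 15,000 N. parisii spores/uL, plus Pandemic Response Box compound at 100 uM or 40 uM (1% DMSO), for 6 days at 21 C with shaking. Worms were stained with Rose Bengal, scanned on a flatbed scanner and counted with WorMachine. Progeny production is given as % of the DMSO uninfected control (triplicate wells), so higher values mean the compound restores progeny despite infection.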
Take `Cc1ccn2c(C(=O)NCc3ccccc3)c(C)nc2c1`: the progeny production came to 9.26 ± 8.6%.

In turn, `CC(=O)N[C@H](C)C(=O)N[C@H](Cc1ccccc1)C(=O)O` showed a progeny production of 9.08 ± 7.2%.

`O=c1ccc2ncc(=O)n3c2n1CC3CN1CCC(NCc2cc3c(cn2)OCCC3)CC1` (stereo unspecified) gave a progeny production of 2.13 ± 0.25%.

Compound `Nc1nc(=O)c(Br)c(-c2ccccc2)[nH]1` showed a progeny production of 5.86 ± 5.3%.

For `COC1CC2CCC(C)C(O)(O2)C(=O)C(=O)N2CCCCC2C(=O)OC(C(C)CC2CCC(OCCO)C(OC)C2)CC(=O)C(C)/C=C(\C)C(O)C(OC)C(=O)C(C)CC(C)/C=C/C=C/C=C/1C` (stereo unspecified), the progeny production turned out to be 5.45 ± 2.7%.

In turn, `Cc1cc(CCOc2c(C)cc(-c3nnn(C)n3)cc2C)on1` had a progeny production of 4.64 ± 1.1%.

Compound `COc1cc(NCc2ccc3nc(N)nc(N)c3c2C)cc(OC)c1OC` showed a progeny production of 2.11 ± 0.79%.

For `Nc1nc(N)c2c(Sc3ccccc3)cccc2n1`, the progeny production worked out at 3.69 ± 1.5%.

In the case of `C[C@H]1[C@@H](c2cccc(C(F)(F)F)c2)OC(=O)N1C(=O)NCc1cncc2ccccc12`, the progeny production was determined as 2.28 ± 1.4%.

Compound `COc1nc2ccc(Br)cc2cc1[C@@H](c1ccccc1)[C@@](O)(CCN(C)C)c1cccc2ccccc12` showed a progeny production of 7.24 ± 3.5%.

For `Oc1c(C(Nc2nc3ccccc3s2)c2ccc(OC(F)F)cc2)ccc2cccnc12` (stereo unspecified), the progeny production was 3.08 ± 0.27%.

Compound `O=C(NCc1ccc(F)cc1)c1c(O)c2ncccc2[nH]c1=O` had a progeny production of 5.38 ± 2.2%.

In the case of `CCc1nc(N)nc(N)c1C#CCc1ccccc1`, the progeny production was found to be 8.69 ± 6%.

`CCOc1noc2cc(OCCC3CCN(c4ccc(C)nn4)CC3)ccc12` gave a progeny production of 4.43 ± 1.4%.

Take `C[C@H](NC(CC(=O)c1ccccc1C(F)(F)F)C(=O)O)c1ccccc1` (stereo partly specified): the progeny production worked out at 8 ± 6.4%.

Regarding `CC(C)c1ccc(COc2cccc(-c3cc([S+](C)[O-])c(C#N)c(=O)[nH]3)c2)cc1` (stereo unspecified), the progeny production turned out to be 2.96 ± 1.6%.

`CO/N=C(\C(=O)N[C@@H]1C(=O)N2C(C(=O)OCOC(=O)C(C)(C)C)=C(/C=C\c3scnc3C)CS[C@H]12)c1csc(N)n1` gave a progeny production of 4.46 ± 2.2%.

Turning to `C=CCN(C(=O)OCc1ccc([N+](=O)[O-])cc1)C1CCN(CC[C@](C)(CN(C)S(=O)(=O)c2ccccc2)c2ccccc2)CC1`, the progeny production turned out to be 3.88 ± 1.4%.

`O=C1[C@H](CC[C@H](O)c2ccc(F)cc2)[C@@H](c2ccc(O)cc2)N1c1ccc(F)cc1` came in with a progeny production of 6.94 ± 2.7%.

Turning to `O=S(=O)(NCB(O)O)c1cc2c(Cl)ccc(Cl)c2s1`, the progeny production is 4.07 ± 0.53%.

As for `CC(=O)N1CCN(c2ccc(OCC3COC(Cn4ccnc4)(c4ccc(Cl)cc4Cl)O3)cc2)CC1` (stereo unspecified), the progeny production turned out to be 5.16 ± 2.3%.

The same experiment, now with this note: infection time 6 days; 100 µM.
Regarding `Cc1ccn2c(C(=O)NCc3ccccc3)c(C)nc2c1`, the progeny production worked out at 13.1 ± 10%.

`CC(=O)N[C@H](C)C(=O)N[C@H](Cc1ccccc1)C(=O)O` yielded a progeny production of 10 ± 3.2%.

Regarding `O=c1ccc2ncc(=O)n3c2n1CC3CN1CCC(NCc2cc3c(cn2)OCCC3)CC1` (stereo unspecified), the progeny production was determined as 18.2 ± 18%.

In turn, `Nc1nc(=O)c(Br)c(-c2ccccc2)[nH]1` gave a progeny production of 9.38 ± 7.4%.

`COC1CC2CCC(C)C(O)(O2)C(=O)C(=O)N2CCCCC2C(=O)OC(C(C)CC2CCC(OCCO)C(OC)C2)CC(=O)C(C)/C=C(\C)C(O)C(OC)C(=O)C(C)CC(C)/C=C/C=C/C=C/1C` (stereo unspecified) had a progeny production of 9.56 ± 2.5%.

Turning to `Cc1cc(CCOc2c(C)cc(-c3nnn(C)n3)cc2C)on1`, the progeny production came out at 8.74 ± 2.1%.

For `Nc1nc(N)c2c(Sc3ccccc3)cccc2n1`, the progeny production was 16.4 ± 12%.

Compound `C[C@H]1[C@@H](c2cccc(C(F)(F)F)c2)OC(=O)N1C(=O)NCc1cncc2ccccc12` had a progeny production of 7.48 ± 6.2%.

As for `COc1nc2ccc(Br)cc2cc1[C@@H](c1ccccc1)[C@@](O)(CCN(C)C)c1cccc2ccccc12`, the progeny production was found to be 14.3 ± 4.9%.

`Oc1c(C(Nc2nc3ccccc3s2)c2ccc(OC(F)F)cc2)ccc2cccnc12` (stereo unspecified) displayed a progeny production of 9.48 ± 12%.

`O=C(NCc1ccc(F)cc1)c1c(O)c2ncccc2[nH]c1=O` returned a progeny production of 16 ± 8.6%.

For `CCc1nc(N)nc(N)c1C#CCc1ccccc1`, the progeny production stood at 15.6 ± 5%.

In the case of `CCOc1noc2cc(OCCC3CCN(c4ccc(C)nn4)CC3)ccc12`, the progeny production was 17.1 ± 11%.

Take `C[C@H](NC(CC(=O)c1ccccc1C(F)(F)F)C(=O)O)c1ccccc1` (stereo partly specified): the progeny production stood at 5.89 ± 3.9%.

In turn, `CC(C)c1ccc(COc2cccc(-c3cc([S+](C)[O-])c(C#N)c(=O)[nH]3)c2)cc1` (stereo unspecified) registered a progeny production of 21.4 ± 25%.

`CO/N=C(\C(=O)N[C@@H]1C(=O)N2C(C(=O)OCOC(=O)C(C)(C)C)=C(/C=C\c3scnc3C)CS[C@H]12)c1csc(N)n1`: the progeny production was determined as 13.1 ± 5.6%.

Regarding `C=CCN(C(=O)OCc1ccc([N+](=O)[O-])cc1)C1CCN(CC[C@](C)(CN(C)S(=O)(=O)c2ccccc2)c2ccccc2)CC1`, the progeny production was 5.72 ± 2.3%.

The compound `O=C1[C@H](CC[C@H](O)c2ccc(F)cc2)[C@@H](c2ccc(O)cc2)N1c1ccc(F)cc1` displayed a progeny production of 21 ± 14%.

`O=S(=O)(NCB(O)O)c1cc2c(Cl)ccc(Cl)c2s1` had a progeny production of 15.8 ± 20%.

The compound `CC(=O)N1CCN(c2ccc(OCC3COC(Cn4ccnc4)(c4ccc(Cl)cc4Cl)O3)cc2)CC1` (stereo unspecified) showed a progeny production of 18 ± 6.4%.
